Assays:
Assay in all cases: PBM binding z-score (relative to random genomic background probes); higher = stronger binding; sequences stand for … in GC…GCGATTGACAGCGTAGAATGAAGG
[1] = system: FXR:RXRa (NR concentration 270 nM, RXRa partner concentration 90 nM)
Outline: (§1)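 Antibodies against each partner of ligand-free nuclear receptor dimers (one per run) detected binding on custom Agilent 4×180K protein-binding microarrays after 1 h incubation. The double-stranded probes had 34-nt variable regions carrying direct-repeat seeds, single-nucleotide variants, half-site ablations and random human genomic background sequences. Binding z-scores, from regression-normalized fluorescence, use the random background probes as reference.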

[2] = system: LXRa:RXRa (NR concentration 270 nM, RXRa partner concentration 90 nM)
Outline: as §1

[3] = system: LXRa homodimer (NR concentration 270 nM)
Outline: as §1

[4] = system: LXRb:RXRa (NR concentration 270 nM, RXRa partner concentration 90 nM)
Outline: as §1

[5] = system: LXRb homodimer (NR concentration 270 nM)
Outline: as §1

[6] = system: PPARa:RXRa (NR concentration 270 nM, RXRa partner concentration 90 nM)
Outline: as §1

[7] = system: PPARg:RXRa (NR concentration 180 nM, RXRa partner concentration 90 nM)
Outline: as §1

[8] = system: PPARg:RXRa 270nM:90nM, anti-RXR (NR concentration 270 nM, RXRa partner concentration 90 nM)
Outline: as §1

[9] = system: PPARg:RXRa 30nM:10nM, anti-RXR (NR concentration 30 nM, RXRa partner concentration 10 nM)
Outline: as §1

[10] = system: PPARg:RXRa 90nM:30nM, anti-RXR (NR concentration 90 nM, RXRa partner concentration 30 nM)
Outline: as §1

[11] = system: PPARg:RXRa DBDmut IVT, anti-RXR (DBD mutation: RXRa K156A/R161A, NR concentration 270 nM, RXRa partner concentration 90 nM)
Outline: as §1

[12] = system: PPARg:RXRa IVT, anti-PPARg (NR concentration 270 nM, RXRa partner concentration 90 nM)
Outline: as §1

[13] = system: PPARg DBDmut:RXRa IVT, anti-PPARg (DBD mutation: PPARg1 K132A/R137A, NR concentration 270 nM, RXRa partner concentration 90 nM)
Outline: as §1

[14] = system: PPARg DBDmut IVT, anti-PPARg (DBD mutation: PPARg1 K132A/R137A, NR concentration 270 nM)
Outline: as §1

[15] = system: PPARg homodimer (NR concentration 180 nM)
Outline: as §1

[16] = system: PXR:RXRa (NR concentration 270 nM, RXRa partner concentration 90 nM)
Outline: as §1

[17] = system: PXR homodimer (NR concentration 270 nM)
Outline: as §1

[18] = system: RARa:RXR (NR concentration 270 nM, RXRa partner concentration 90 nM)
Outline: as §1

[19] = system: RARa homodimer (NR concentration 270 nM)
Outline: as §1

[20] = system: RARb:RXRa (NR concentration 270 nM, RXRa partner concentration 90 nM)
Outline: as §1

TGAAGGAGGTTATAAGATCAGGGAACGTTGCAAA
PBM binding z-score [1]: 0.559 | PBM binding z-score [2]: 0.855 | PBM binding z-score [3]: -0.0635 | PBM binding z-score [4]: 0.774 | PBM binding z-score [5]: -0.481 | PBM binding z-score [6]: 2.16 | PBM binding z-score [7]: 0.845 | PBM binding z-score [8]: 1.42 | PBM binding z-score [9]: 0.992 | PBM binding z-score [10]: 1.16 | PBM binding z-score [11]: -0.131 | PBM binding z-score [12]: 0.876 | PBM binding z-score [13]: 0.728 | PBM binding z-score [14]: 0.392 | PBM binding z-score [15]: 0.374 | PBM binding z-score [16]: 0.292 | PBM binding z-score [17]: 0.19 | PBM binding z-score [18]: 0.993 | PBM binding z-score [19]: 0.904 | PBM binding z-score [20]: 0.905

AATACAGGGTCATCGTAGGCCAGATTACGCACAG
PBM binding z-score [1]: 7.31 | PBM binding z-score [2]: 6.79 | PBM binding z-score [3]: 2.75 | PBM binding z-score [4]: 4.95 | PBM binding z-score [5]: 1.56 | PBM binding z-score [6]: 5.92 | PBM binding z-score [7]: 6.61 | PBM binding z-score [8]: 6.1 | PBM binding z-score [9]: 3.14 | PBM binding z-score [10]: 4.89 | PBM binding z-score [11]: 2.88 | PBM binding z-score [12]: 4.16 | PBM binding z-score [13]: 2.1 | PBM binding z-score [14]: 1.86 | PBM binding z-score [15]: 3.02 | PBM binding z-score [16]: 5.14 | PBM binding z-score [17]: 0.561 | PBM binding z-score [18]: 5.6 | PBM binding z-score [19]: 0.954 | PBM binding z-score [20]: 4.27

ATCGAAAGGTCGAAGGTGAGTATTCCCACCCGAA
PBM binding z-score [1]: 4.33 | PBM binding z-score [2]: 3.66 | PBM binding z-score [3]: 0.077 | PBM binding z-score [4]: 2.78 | PBM binding z-score [5]: 0.842 | PBM binding z-score [6]: 4.58 | PBM binding z-score [7]: 4.28 | PBM binding z-score [8]: 5 | PBM binding z-score [9]: 1.99 | PBM binding z-score [10]: 4.39 | PBM binding z-score [11]: 0.38 | PBM binding z-score [12]: 2.13 | PBM binding z-score [13]: 0.944 | PBM binding z-score [14]: 0.361 | PBM binding z-score [15]: 2.58 | PBM binding z-score [16]: 2.89 | PBM binding z-score [17]: -0.082 | PBM binding z-score [18]: 4.32 | PBM binding z-score [19]: 0.118 | PBM binding z-score [20]: 3.64

TGAATGAGGTTATAAGGTCAGGGAACGTTGCAAA
PBM binding z-score [1]: 5.12 | PBM binding z-score [2]: 4.24 | PBM binding z-score [3]: 0.615 | PBM binding z-score [4]: 3.38 | PBM binding z-score [5]: 0.153 | PBM binding z-score [6]: 5.17 | PBM binding z-score [7]: 5.07 | PBM binding z-score [8]: 5.43 | PBM binding z-score [9]: 2.33 | PBM binding z-score [10]: 4.46 | PBM binding z-score [11]: 2.58 | PBM binding z-score [12]: 4.37 | PBM binding z-score [13]: 1.54 | PBM binding z-score [14]: 1.21 | PBM binding z-score [15]: 2.82 | PBM binding z-score [16]: 4.17 | PBM binding z-score [17]: 0.241 | PBM binding z-score [18]: 5.68 | PBM binding z-score [19]: 0.814 | PBM binding z-score [20]: 3.88

CTCGAAAGGTCCTGCTCAGGTGAGTATACCAAAC
PBM binding z-score [1]: 0.485 | PBM binding z-score [2]: 0.0121 | PBM binding z-score [3]: -0.23 | PBM binding z-score [4]: 0.151 | PBM binding z-score [5]: -0.603 | PBM binding z-score [6]: 0.515 | PBM binding z-score [7]: -0.342 | PBM binding z-score [8]: 0.119 | PBM binding z-score [9]: -0.0279 | PBM binding z-score [10]: -0.0509 | PBM binding z-score [11]: -0.108 | PBM binding z-score [12]: 0.189 | PBM binding z-score [13]: 0.172 | PBM binding z-score [14]: -0.54 | PBM binding z-score [15]: -0.47 | PBM binding z-score [16]: -0.11 | PBM binding z-score [17]: -0.684 | PBM binding z-score [18]: 0.631 | PBM binding z-score [19]: -0.103 | PBM binding z-score [20]: 1.06

TAGCCTAGGTCGTGGGCCAGTATACCACGCGAAC
PBM binding z-score [1]: 0.0973 | PBM binding z-score [2]: 0.0379 | PBM binding z-score [3]: -0.669 | PBM binding z-score [4]: 0.0173 | PBM binding z-score [5]: -0.88 | PBM binding z-score [6]: 0.972 | PBM binding z-score [7]: 0.333 | PBM binding z-score [8]: 0.511 | PBM binding z-score [9]: -0.615 | PBM binding z-score [10]: -0.0658 | PBM binding z-score [11]: -0.693 | PBM binding z-score [12]: 0.595 | PBM binding z-score [13]: -0.359 | PBM binding z-score [14]: -1.24 | PBM binding z-score [15]: -0.437 | PBM binding z-score [16]: -0.344 | PBM binding z-score [17]: -0.949 | PBM binding z-score [18]: 0.14 | PBM binding z-score [19]: -0.754 | PBM binding z-score [20]: 1.19

CCTGCTAGGTGATGGTCAGCTAATCTACAGTATG
PBM binding z-score [1]: -0.61 | PBM binding z-score [2]: -0.646 | PBM binding z-score [3]: -0.557 | PBM binding z-score [4]: -0.682 | PBM binding z-score [5]: -0.584 | PBM binding z-score [6]: -0.449 | PBM binding z-score [7]: -0.12 | PBM binding z-score [8]: -0.449 | PBM binding z-score [9]: -0.178 | PBM binding z-score [10]: -0.369 | PBM binding z-score [11]: 1.57 | PBM binding z-score [12]: 1.13 | PBM binding z-score [13]: -1.09 | PBM binding z-score [14]: -0.973 | PBM binding z-score [15]: -0.218 | PBM binding z-score [16]: -0.725 | PBM binding z-score [17]: -0.701 | PBM binding z-score [18]: -0.72 | PBM binding z-score [19]: -0.885 | PBM binding z-score [20]: 0.079

— the supplement of paper PMC6555819
